Results published in PubChem BioAssay (NCI).
Compounds without any hit were thinned out: in the full panel of roughly 83,000, 20% have a hit.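 The endpoint reported here, percent growth, reads 100 for growth as untreated, 0 for no net growth and -100 for all cells dead.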 The source made the active and inactive calls. How the source made its calls: active means growth percent below 10; inactive means the rest.

Legend:
Experiment in all cases: NCI-60 one-dose screen, 48 h (100 = growth as untreated, 0 = no growth, -100 = all killed)
[1] = system: BT-549 breast; conditions: 10 µM
[2] = system: MDA-MB-435 melanoma; conditions: 10 µM
[3] = system: SW-620 colon; conditions: 10 µM
[4] = system: MCF7 breast; conditions: 10 µM unless noted
[5] = system: HCT-116 colon; conditions: 10 µM
[6] = system: HCC-2998 colon; conditions: 10 µM
[7] = system: KM12 colon; conditions: 10 µM
[8] = system: T-47D breast; conditions: 10 µM

Measured: growth

Cc1cc(NC(=O)CSCC(=O)O)no1
inactive: [1] 98.7% | [2] 105% | [3] 102% | [4] 91.9% | [5] 101% | [6] 113% | [7] 107%

O=C1N(C[P+](c2ccccc2)(c2ccccc2)c2ccccc2)CCCN1C[P+](c1ccccc1)(c1ccccc1)c1ccccc1
inactive: [1] 103% | [2] 105% | [3] 109% | [4] 98.7% | [5] 97%

NC(=S)CN1CCOCC1
inactive: [8] 114% | [2] 111% | [3] 103% | [5] 109% | [6] 102% | [7] 102%

CN(C)CCC(=O)c1ccc(O)cc1
inactive: [8] 96.4% | [2] 110% | [3] 107% | [4] 97.7% | [5] 106% | [6] 104% | [7] 99.9%

Cc1nc2ccccc2c(C(=O)O)c1O
inactive: [8] 91.3% | [2] 112% | [3] 110% | [4] 103% | [6] 89% | [7] 120%

CCOC(=O)CSc1c([N+](=O)[O-])ncn1C
inactive: [8] 101% | [2] 101% | [3] 103% | [4] 88.2% | [5] 103% | [6] 107% | [7] 96.2%

CCC(=O)Oc1ccc(OC)cc1
inactive: [8] 101% | [2] 106% | [3] 102% | [4] 102% | [5] 107% | [6] 114% | [7] 106%

Cc1cc(N2CCC(N3CCCC3)CC2)nc(/N=C(\N)Nc2ccc(Cl)c(Cl)c2)n1
inactive: [8] 106%
active: [2] -98.6% | [3] -56% | [4] -44.7% | [5] -93.3% | [6] -82.2% | [7] 9.92%

CN(C)c1nc2c([nH]1)c(=O)n(C)c(=O)n2C
inactive: [1] 103% | [2] 111% | [3] 102% | [4] 106% | [5] 97% | [6] 89.8%

Cc1cc(=O)cc(C)n1-c1ccccc1
inactive: [8] 91.7% | [2] 110% | [3] 107% | [4] 94.4% | [5] 98.4% | [6] 107% | [7] 104%

CC1(c2ccccc2)NC(=O)NC1=O (stereo unspecified)
inactive: [8] 109% | [2] 113% | [3] 115% | [5] 111% | [6] 102% | [7] 112%

COc1cc(C(=O)NC(=S)Nc2ccc3ccccc3c2)cc(OC)c1OC
inactive: [8] 91.2% | [1] 121% | [3] 74% | [4] 93.2% | [5] 104% | [6] 99.5% | [7] 95.5%

COc1ccc(C(C)C=O)cc1 (stereo unspecified)
inactive: [8] 97.9% | [2] 113% | [4] 95.9% | [5] 101% | [6] 109% | [7] 107%

O=C(/C=C/C(=O)c1ccccc1)c1ccccc1
inactive: [8] 92.4% | [2] 100% | [4] 75.2% | [5] 87.6% | [6] 107% | [7] 111%

O=[N+]([O-])c1ccc(N=Nc2ccc(O)c3ccccc23)cc1
active: [8] 9.85%
inactive: [2] 52.7% | [3] 34% | [4] 19.5% | [7] 33.1%

CSc1[nH]c(=O)ncc1F
inactive: [1] 94.1% | [2] 102% | [3] 102% | [4] 96% | [5] 98.3% | [6] 96.8% | [7] 104%

O=c1[nH]nc(SC2CCCCC2)c(=O)[nH]1
inactive: [8] 99.6% | [2] 105% | [3] 98.6% | [4] 97.5% | [6] 92% | [7] 107%

CCOC(=O)c1[nH]c(C)c(C(=O)O)c1C
inactive: [8] 109% | [2] 110% | [3] 107% | [4] 78.9% | [6] 107% | [7] 110%

Cc1cc(C)c(N)c(S(=O)(=O)O)c1
inactive: [8] 93.2% | [2] 98.9% | [3] 111% | [4] 92.1% | [5] 93.6% | [6] 91.2% | [7] 115%

CC(=O)Nc1cccc(Cl)c1C
inactive: [2] 94.8% | [3] 101% | [4] 105% | [5] 103% | [6] 107% | [7] 98.9%

CCCCCCCCCCCCCC(=O)Oc1ccc[nH]c1=O
inactive: [1] 94.4% | [2] 113% | [3] 101% | [4] 95.8% | [5] 94.6% | [6] 109% | [7] 92.7%

CCOC(=O)c1cc(/C=C/c2cccc(Cl)c2)on1
inactive: [1] 87.2% | [2] 83% | [3] 84.2% | [4] 13.9% | [6] 97.2% | [7] 57.4%
active: [5] -57.7%

Cc1ccc(C)n1-c1ccsc1C(=O)NNC(=O)CCl
inactive: [1] 70.1% | [2] 92.1% | [4] 78.4% | [5] 78% | [6] 116% | [7] 104%

c1csc(-c2cc(-c3cc(-c4cccs4)[nH]n3)n[nH]2)c1
inactive: [1] 90.7% | [2] 114% | [3] 104% | [4] 75.5% | [5] 91.4% | [6] 111% | [7] 105%

CN(C)CCN(C)CC(C)(C)C(=O)/C=C/c1ccc(Cl)cc1
active: [1] -34.5% | [2] 0.434% | [3] -24.2% | [4] -8.84% | [6] -92.9% | [7] -23.7%

Nc1nc2c(c(-c3nc(N)nc4c3CCc3ccccc3-4)n1)CCc1ccccc1-2
inactive: [1] 109% | [2] 109% | [3] 101% | [4] 95.4% | [5] 105% | [6] 114% | [7] 105%

CC(=O)CC(=O)N(C)C
inactive: [1] 99.5% | [2] 98.2% | [3] 101% | [4] 94.8% | [5] 95.6% | [6] 108% | [7] 102%

OCCN(CCO)C(=S)S
inactive: [1] 110% | [2] 108% | [3] 106% | [4] 98.2% | [5] 109% | [6] 113% | [7] 107%

CC(C)NC(=O)OCc1c(COC(=O)NC(C)C)c(-c2ccc(Cl)c(Cl)c2)n2c1SCC2
inactive: [1] 21.7% | [2] 67.2% | [3] 44.8% | [4] 32.2% | [5] 29.9% | [6] 72.8% | [7] 77.6%

COc1ccccc1C1OC2=Nc3cc(C)c(C)cc3NC2C1=O (stereo unspecified)
inactive: [1] 88.6% | [2] 82.5% | [3] 73.9% | [4] 56.8% | [5] 39.2% | [6] 105% | [7] 93%

O=[N+]([O-])c1ccc(-c2noc(-c3cccs3)n2)cc1
inactive: [1] 78.3% | [2] 94.2% | [4] 63.2% | [5] 47.5% | [6] 99.9% | [7] 88.5%

CC1(C)S(=O)(=O)OCCOS1(=O)=O
inactive: [1] 100% | [2] 103% | [3] 101% | [4] 97.1% | [5] 94.6% | [6] 113% | [7] 106%

CC(=O)C1CCCCC1
inactive: [1] 99.9% | [2] 104% | [3] 100% | [4] 97.9% | [5] 102% | [6] 103% | [7] 100%

CS(=O)CC1=NC(=N)N=C1CS(C)=O (stereo unspecified)
inactive: [1] 110% | [2] 109% | [3] 108% | [4] 95% | [5] 102% | [6] 104% | [7] 108%

c1ccc2c(c1)Sc1ccccc1S2
inactive: [1] 97.5% | [2] 110% | [3] 104% | [4] 95.7% | [6] 92.5%

COc1cc(OC)c2ccc(=O)oc2c1
inactive: [1] 111% | [2] 107% | [3] 101% | [4] 100% | [5] 109% | [6] 94.8% | [7] 98.9%

CC1(O)OC(COc2ccc(Cl)cc2)COC1O (stereo unspecified)
inactive: [1] 112% | [2] 106% | [3] 101% | [4] 90.4% | [5] 103% | [6] 109% | [7] 108%
